22 molecules from PubChem BioAssay (NCATS) can be followed below.

Assay [1] in a line: qHTS for Inhibitors of the Functional Ribonucleoprotein Complex (vRNP) of Lassa (LASV) Arenavirus: LASV Primary Screen - GLuc reporter signal (AID 1347082; note: nearly all actives have a fitted effect of over 60% in size). (In qHTS, concentration-response curves come from the screen itself.)
Assay [2] in a line: qHTS for Inhibitors of the Functional Ribonucleoprotein Complex (vRNP) of Lassa (LASV) Arenavirus: Viability assay - alamar blue signal for LASV Primary Screen (AID 1347083). Note: nearly all actives have a fitted effect of over 80% in size.
A short description of assay [3]: qHTS for Inhibitors of the Functional Ribonucleoprotein Complex (vRNP) of Lymphocytic Choriomeningitis Arenaviruses (LCMV): Viability assay - alamar blue signal for LCMV Primary Screen (AID 1347085). Note: nearly all actives have a fitted effect of over 80% in size.

SMILES strings stand for the structures. Inconclusive results are not listed. Activity calls are given as the source filed them. Calls come from the whole dose curve; tested in HEK293 reporter line.
Note: series mostly up to about 57 µM.

On to `CC(C(=O)O)c1ccc2c(c1)Cc1cccnc1O2` (stereo not drawn), for which the Potency result in assay [1], in assay [2] and in assay [3] was “inactive” throughout.

For the molecule `CCn1c(=O)c2c(nc(C=Cc3ccc(OC)c(OC)c3)n2C)n(CC)c1=O`, the Potency result in assay [1], in assay [2] and in assay [3] was “inactive” each time.

With `OC1C(O)C(O)C(O)C(O)C1O` (stereo not drawn), the Potency result in assay [1], in assay [2] and in assay [3] was “inactive” each time.

`Cc1ccc2c(c1)c1c3n2CCNC3CCC1` (stereo not drawn): the Potency entry in assay [1], in assay [2] and in assay [3] was “inactive” each time.

Regarding `CC(=O)[C@@]1(O)CC[C@H]2[C@@H]3CCC4=CC(=O)CC[C@]4(C)[C@H]3CC[C@@]21C`, the Potency entry in assay [1], in assay [2] and in assay [3] was “inactive” in each case.

For the molecule `NC(=O)C(=O)N/N=C/c1ccc([N+](=O)[O-])o1`, the Potency entry in assay [1], in assay [2] and in assay [3] was “inactive” each time.

Regarding `O=c1oc2c(O)c(O)cc3c(=O)oc4c(O)c(O)cc1c4c23`, the Potency entry in assay [1], in assay [2] and in assay [3] was “inactive” each time.

Consider `C/C=C/c1ccc(OC)cc1`, for which the Potency entry in assay [1], in assay [2] and in assay [3] was “inactive” throughout.

With `O=C(O)c1cccnc1Nc1cccc(C(F)(F)F)c1`, the Potency entry in assay [1], in assay [2] and in assay [3] was “inactive” each time.

With `CCOC(=O)c1ccc(NC(=O)CN2CCCCC2)cc1`, the Potency result in assay [1], in assay [2] and in assay [3] was “inactive” each time.

Regarding `O=C(CCCN1CCC(O)(c2ccc(Br)cc2)CC1)c1ccc(F)cc1`, the Potency entry in assay [1], in assay [2] and in assay [3] was “inactive” in each case.

On to `CCc1nnc(NS(=O)(=O)c2ccc(N)cc2)s1`, for which the Potency result in assay [1], in assay [2] and in assay [3] was “inactive” in each case.

`O=C(O)CNC(=O)c1ccccc1I`: the Potency entry in assay [1], in assay [2] and in assay [3] was “inactive” in each case.

As to `NCC1CCC(C(=O)Oc2ccc(CCC(=O)O)cc2)CC1` (stereo not drawn), the Potency entry in assay [1], in assay [2] and in assay [3] was “inactive” each time.

Regarding `COc1ccc(OC(=O)N(CC(=O)O)Cc2ccc(OCCc3nc(-c4ccccc4)oc3C)cc2)cc1`, the Potency result in assay [1] and in assay [3] was “inactive” in each case.

Turning to `O=C(Nc1ccc([N+](=O)[O-])cc1Cl)c1cc(Cl)ccc1O`, the Potency entry in assay [1] and in assay [3] was “inactive” throughout.

For `CC(=O)OCC1=C(C(=O)O)N2C(=O)[C@@H](NC(=O)CSc3ccncc3)[C@H]2SC1`, the Potency entry in assay [1], in assay [2] and in assay [3] was “inactive” each time.

As for `C[C@]12CCC(=O)C=C1CC[C@@H]1[C@@H]2[C@@H](O)C[C@@]2(C)[C@H]1CC[C@]2(O)C(=O)CO`, the Potency result in assay [1], in assay [2] and in assay [3] was “inactive” throughout.

For `CCC(=O)O[C@]1(C(=O)CCl)[C@@H](C)C[C@H]2[C@@H]3CCC4=CC(=O)C=C[C@]4(C)[C@@]3(F)[C@@H](O)C[C@@]21C`, the Potency entry in assay [1] and in assay [3] was “inactive” each time.

In the case of `CCCC(=O)OC[C@@H](OC(=O)CCC)[C@@H](OC(=O)CCC)[C@H](Cn1c2nc(=O)[nH]c(=O)c-2nc2cc(C)c(C)cc21)OC(=O)CCC`, the Potency entry in assay [1], in assay [2] and in assay [3] was “inactive” each time.

As to `CC(C)(C)NCC(O)COc1cccc2c1CCC(=O)N2` (stereo not drawn), the Potency entry in assay [1], in assay [2] and in assay [3] was “inactive” throughout.

`COC(=O)[C@H]1[C@H]2C[C@@H]3c4[nH]c5cc(OC)ccc5c4CCN3C[C@H]2C[C@@H](OC(=O)COc2ccc(OC)cc2)[C@@H]1OC`: the Potency entry in assay [1], in assay [2] and in assay [3] was “inactive” in each case.
